TRHR enhancer: allosterically enhances the human TRH receptor. P34981. TRHR cells, fluo-8 calcium fluorescence, EC20 TRH enhancement. enhancement, % at 2 µM. 360,000 compounds, 0.66% hits. AID 493056; in the data active means enhancement above about 30%; further: 0% is about no effect
Target sequence (P34981 whole entry, looked up): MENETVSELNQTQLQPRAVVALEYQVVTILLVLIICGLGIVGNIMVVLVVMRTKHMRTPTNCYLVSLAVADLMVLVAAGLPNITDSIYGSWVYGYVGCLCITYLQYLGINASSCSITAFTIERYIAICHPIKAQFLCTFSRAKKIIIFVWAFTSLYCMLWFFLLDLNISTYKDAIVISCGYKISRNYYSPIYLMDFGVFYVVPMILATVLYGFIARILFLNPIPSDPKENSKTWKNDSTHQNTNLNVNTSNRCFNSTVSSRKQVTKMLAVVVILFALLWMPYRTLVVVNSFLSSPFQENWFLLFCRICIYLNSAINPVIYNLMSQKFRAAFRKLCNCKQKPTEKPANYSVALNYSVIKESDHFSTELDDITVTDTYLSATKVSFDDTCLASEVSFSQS
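Enhancer read-out: after compound pinning and an initial kinetic agonist-mode read, an EC20 of TRH (10 nM final) was injected and fluo-8 calcium signal (Ex 480/Em 530) followed at 1 s/cycle for 100 cycles in TRHR-expressing cells.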
D1 potentiator: enhances dopamine response at the human D1 receptor | 360,000 compounds, 0.036% hits | HEK293 TREx D1 cells, calcium flux, dopamine EC20 potentiation | potentiation, % at 10 µM | P21728; in the data active means potentiation above about 30%; further: 0% is about no effect
TRHR ag: TRH receptor (human) agonism | P34981 | TRHR cells, calcium flux fluo-8, FDSS agonist mode | activation, % at 2 µM | 360,000 compounds, 0.18% hits | AID 493084; further: 0% is about no effect
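Agonist-mode FDSS calcium read (Ex 480/Em 530, 1 s cycles) in 1536-well TRHR cells with fluo-8 dye, after 10-cycle baseline and 23 nL compound addition; TRH at EC20 (10 nM final) added afterwards for the enhancer phase.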
D1 antagonist: blocks dopamine activation of the human D1 receptor; P21728; HEK293 TREx D1 cells, calcium flux, dopamine EC80; stronger effect = lower value; activity change, negative = inhibition, % at 10 µM; 360,000 compounds, 3.2% hits; in the data active means activity change below about -30%; further: on the % scale 0 is the no-effect control and ±100 the full control effect
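Inducible Hek293 Trex D1 cells (tetracycline, overnight, 30 C). Calcium dye 30–90 min RT. Antagonist mode: EC80 dopamine added after 180 s compound read.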
D1 agonist: activates the human D1 dopamine receptor; activation, % at 2 µM; 360,000 compounds, 1% hits; HEK293 T-REx D1 cells, calcium flux, agonist mode; P21728; further: 0% is about no effect
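Agonism was scored from calcium flux recorded over 180 s (1 read/s) after pintool compound addition, following a 10-cycle baseline. Cells were inducible force-coupled HEK293 TREx D1, plated overnight at 30 C and loaded with no-wash calcium dye.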
Starred values were filed as active, the others as inactive; . = not tested or not shown; ! = not confirmed by another sample. Hits are enriched below; roughly 4.7% of the tested compounds scored in any of these assays. Unless noted, no stated cut-off is given here; in the data, active means activation above about 30%; inactive means the rest.

SMILES	TRHR enhancer	D1 potentiator	TRHR ag	D1 antagonist	D1 agonist
CCOC(=O)C1CCN(c2nc3ccccc3nc2C(C#N)C(=O)OC(C)C)CC1 (stereo not given)	-8	8	2	-1	6
CCOc1cc(CNC2CCCC2)c(Cl)cc1OCC(=O)Nc1ccccc1	1	-5	2	-5	12
O=C(Nc1ccc(Br)cc1)C1CCN(S(=O)(=O)c2cccc3nsnc23)CC1	-5	-1	0	-33*	8
CCOc1ccccc1N(C)C(=O)c1c2c(nc3ccccc13)C(=O)N(C1CCCCC1)C2	-2	-5	-1	-7	2
CC(NC(=O)COC(=O)/C=C/c1ccc2c(c1)OCO2)c1ccccc1 (stereo not given)	3	-3	0	-5	1
COc1ccc(CCNC(=O)C(=O)NCC(c2ccco2)S(=O)(=O)c2ccccc2)cc1OC (stereo not given)	9	-3	0	.	-2
CC(OC(=O)c1cccc(-n2cnnn2)c1)C(=O)Nc1cccc(Cl)c1 (stereo not given)	-3	-5	0	-36*	8
O=C(/C=C/c1ccc(N2CCC(c3ccccc3)=N2)cc1)c1ccccc1	-3	-12	57*	-28	138*
COc1ccc(Cn2c(CO)cnc2SCc2ccc(C)cc2)cc1	-2	-5	0	-10	16
CCOC(=O)C1CCCN(CCC(=O)Nc2cccc(C)c2)C1 (stereo not given)	0	-7	-1	-38*!	5
CCCOc1ccc(/C(O)=C2/C(=O)C(=O)N(CCCOC)C2c2ccncc2)cc1 (stereo not given)	1	7	0	10	-1
CCCCC(CC)CNC(=O)c1cccs1 (stereo not given)	2	-2	0	-62*	-1
CCOc1ccccc1NC(=O)CSc1nc2cc(OC)c(OC)cc2c2nc(CCn3c(C)nc4ccccc43)nn12	-1	0	0	-2	2
CCOc1ccc(S(=O)(=O)Nc2cccc(-c3ccc(OCC)nn3)c2)cc1	1	-3	-1	-10	5
Cc1ccc(N2C(=O)CC(N3CCN(c4ccccn4)CC3)C2=O)cc1 (stereo not given)	2	3	0	-1	0
CCc1ccc(Sc2cc(C(=O)O)c3ccccc3n2)cc1	-1	-2	0	14	0
CC(OC(=O)CN1C(=O)NC2(CCCC2)C1=O)C(=O)Nc1cccc(Cl)c1Cl (stereo not given)	2	-11	1	-51*	1
COc1ccc(Nc2nc(C#N)nc(NC3CCCC3)n2)cc1	-1	-1	-3	-36*	0
CCN(CC)S(=O)(=O)c1ccc(Cl)c(NC(=S)NC(=O)C2CCCC2)c1	-6	.	1	-17	32*
CCOC(=O)c1ccccc1NC(=O)N(Cc1ccco1)C1CCN(C(C)=O)CC1	0	5	-1	0	0
CC(=NCc1ccco1)c1c(C)[nH]n(-c2nc3ccccc3s2)c1=O	-18	-7	0	-66*	-1
COc1ccc(-c2cn3cccnc3n2)cc1NC(=O)c1cc(C)cc(C)c1	-4	2	0	-87*	-1
O=C(Nc1cccn(Cc2ccccc2)c1=O)NC1CCCCC1	-7	-8	0	4	3
COc1cc2c(cc1OC)-c1nnnn1C(C)(C)C2	10	0	0	4	3
COc1cccc(NC(=O)c2cc(CN3CCOCC3)on2)c1	-2	-5	0	7	4
SMILES	TRHR enhancer	D1 potentiator	TRHR ag	D1 antagonist	D1 agonist
O=S(=O)(c1cccc(-c2nnc3n2CCCCC3)c1)N1CCCC1	34*	-2	1	-11	2
OC(CCN1CCCCC1)(c1ccccc1)C1C[C@@H]2C=C[C@H]1C2 (stereo not given in full)	-10	-4	-1	24	12
COc1ccccc1NC(=O)COC(=O)c1ccc(N2CCCC2=O)cc1	0	0	0	-31*	4
CCN(CC)CC(O)Cn1c2ccccc2c2ccccc21 (stereo not given)	3	-1	0	-15	6
COc1ccccc1C(=O)Nc1ccc(S(=O)(=O)NC2=NCCCCC2)cc1	1	-12	0	-58*	3
N=c1c2c(-c3ccccc3)c(-c3ccccc3)n(Cc3ccccc3)c2ncn1CCO	4	46*	0	56	218*
CCOC(=O)c1c(C)oc2nc(C)nc(N3CCN(c4cccc(C(F)(F)F)c4)CC3)c12	15	4	0	2	4
O=C(O)CCc1ccc(-c2ccc(Br)cc2)n1-c1ccc(O)cc1	0	0	-1	2	0
CCN(CC)CCNC(=O)Cc1nn(CC)c(=O)c2ccccc12	-1	-6	0	19	4
COc1ccc(N2CCN(CCNC(=O)Nc3cc(Cl)ccc3OC)CC2)cc1	29	-16	-2	-18	44*
COc1ccc(S(=O)(=O)N2CCN(CC(=O)Nc3ccc(F)c(F)c3)CC2)cc1	-1	-8	0	-33*	8
O=C(O)c1nnn(-c2ccc([N+](=O)[O-])cc2)c1-c1ccccc1	0	-4	0	-42*	0
CC(=O)N1c2ccc(S(=O)(=O)Nc3ccc(Cl)cc3C)cc2CC1C (stereo not given)	-5	-5	1	-17	14
CCOc1ccc(NC(=S)NC(=O)c2c(Cl)c(C)nn2C)c([N+](=O)[O-])c1	-4	0	0	-7	0
O=C(CN1C(=O)C2CCCCN2c2ccc(C(=O)N3CCCC3)cc21)NCc1ccc(F)cc1 (stereo not given)	4	4	-1	13	1
O=C(Cn1nc2c(cc1=O)CCCC2)NCc1ccccc1	-1	-5	1	-5	0
CCC(=O)Nc1cccc(NC(=S)NC(=O)c2cccc(C)c2)c1	-1	1	-3	-38*	9
Cc1ccc(C(C)C)c(OCC(O)CN2CCN(c3ccccc3F)CC2)c1 (stereo not given)	11	-1	1	-34*	4
O=C(C/C=N\OCc1ccc([N+](=O)[O-])cc1)Nc1ccc(Cl)cc1	-5	-7	0	-30*	19
CCOc1ccc(C(=O)Nc2ccc(S(=O)(=O)N3CCN(C)CC3)cc2)cc1	5	-18	-1	0	9
CCN(C(=O)CSc1nc2ccccc2[nH]1)c1ccccc1	-3	-6	0	-3	6
O=C(COC(=O)c1ccc(O)cc1O)Nc1cccc2ccccc12	35*	3	0	8	6
COc1ccc(NC(=O)c2ccc(CN3CCc4ccccc4C3)cc2)c(OC)c1	-1	-20	-1	-35*	1
COc1ccc2oc(=O)c(C(=O)NCCc3c(C)[nH]c4c(C)cccc34)cc2c1	51*	-1	0	6	-1
COc1ccc(N2CCN(C(C)C(=O)Nc3nnc(C)s3)CC2)cc1 (stereo not given)	32*	-6	1	-3	2
COc1cccc2sc(N3CCN(C(=O)c4ccc([N+](=O)[O-])o4)CC3)nc12	0	1	-1	5	2
Cc1ccc(C=Nc2ccccc2C(=O)Nc2ccccc2)cc1	6	-4	0	-9	0

Screening data as filed in PubChem BioAssay.
